Bioassay records from PubChem.
MgrA-DNA mod: alters Staphylococcus aureus MgrA binding to DNA. fluorescence polarization. inhibition, % (concentration not given with the values). 84,000 tested, 0.13% active. AID 602314; in the data active = inhibition above about 30%, passing the limit was not always enough;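 note: 0% = protein plus DNA without compound and 100% = DNA alone without protein; higher means less MgrA bound to DNA so lower polarization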
Active calls of the source: *. Shown is part of a subset that was picked to be rich in hits.

`CC(C)C(NC(=O)c1ccc(F)cc1)C(C)C` gave MgrA-DNA mod 0.6.
Screening COC(=O)C1=C(C)NC2=C(C(=O)CC(c3ccc(Cl)cc3)C2)C1c1cc2c(cc1Br)OCO2 (stereo not drawn) returned MgrA-DNA mod -1.0.
COC(=O)c1sccc1O was read as MgrA-DNA mod -0.5.
For O=C(C1CCCN(S(=O)(=O)c2cccc3nonc23)C1)N1CCN(c2ccc(F)cc2)CC1 (stereo not drawn) the results were MgrA-DNA mod 0.6.
For NC(=O)CC(c1ccccc1)c1ccc2c(c1)OCO2 (stereo not drawn) the results were MgrA-DNA mod -4.7.
CC(=O)Nc1cccc(C)c1C(=O)O was read as MgrA-DNA mod 1.7.
Screening COc1ccc(NC(=O)/C(C#N)=C/C=C/c2ccco2)cc1 returned MgrA-DNA mod 1.6.
O=S(=O)(c1ccccc1)c1ccc(N2CCCCC2)cc1 was read as MgrA-DNA mod 1.5.
For Cc1cc2c(=O)n(C)c(SCC(N)=O)nc2s1 the results were MgrA-DNA mod 0.1.
`Cc1cc(N)c2ccccc2[n+]1CCCCCCCCCC[n+]1c(C)cc(N)c2ccccc21` gave MgrA-DNA mod 55.1*.
COc1ccc(C2Sc3ccccc3N(CCN(C)C)C(=O)C2OC(C)=O)cc1 (stereo not drawn) was read as MgrA-DNA mod 0.9.
For N#C/C(=C\C=C\c1ccco1)C(N)=S the results were MgrA-DNA mod 99.9*.
Fc1ccc(C2Nc3ccc(Br)cc3C3C=CCC32)cc1 (stereo not drawn) was read as MgrA-DNA mod -2.2.
Screening Ic1ccc2c(-c3ccccc3)onc2c1 returned MgrA-DNA mod 2.6.
Screening Cc1ccc(Nc2cc(C(=O)NCCC3=CCCCC3)c3ccccc3n2)c(C)c1 returned MgrA-DNA mod 0.6.
`CCOc1ccc(Nc2cnnc(Nc3ccc(OCC)cc3)n2)cc1` gave MgrA-DNA mod 0.9.
COC(=O)c1sccc1NS(C)(=O)=O was read as MgrA-DNA mod 0.2.
`O=C(O)c1ccc(N2CCCC2)cc1` gave MgrA-DNA mod -5.6.
For Cc1ccc(C)n1C(CC(=O)O)c1ccsc1 (stereo not drawn) the results were MgrA-DNA mod 61.3*.
CN1CCCc2cc(CN)ccc21 was read as MgrA-DNA mod 62.8*.
`Cc1ccc2[nH]c(=O)c3cc(C(=O)N4CCc5ccccc54)sc3c2c1` gave MgrA-DNA mod 0.8.
Screening CC(C)c1ccc(NS(=O)(=O)Cc2ccccc2)cc1 returned MgrA-DNA mod 2.5.
Screening COc1ccc(/C=C2/SC(=S)N(CC(=O)O)C2=O)cc1OCc1ccc(Cl)cc1Cl returned MgrA-DNA mod 3.2.
For CC1(C)/C(=N\OC(=O)c2cccc(C(F)(F)F)c2)[C@]2(C)CCC1C2 the results were MgrA-DNA mod 2.0.
Screening CCOc1ccc(-c2cc(OC)c3c(C)oc(C)c3c(=O)c2)cc1 returned MgrA-DNA mod 33.8.
`COc1ccc2c(c1)Nc1ccccc1S2` gave MgrA-DNA mod -0.4.
O=C(c1ccco1)N1CCCN(C(=O)c2ccco2)CC1 was read as MgrA-DNA mod 1.4.
COc1cccc(N2C(=O)/C(=C/C=C/c3ccco3)C(=O)NC2=S)c1 was read as MgrA-DNA mod 86.5*.
For FC(F)(F)Sc1ccc2noc(-c3ccccc3)c2c1 the results were MgrA-DNA mod -1.5.
For O=C(Sc1ccc(C(F)(F)F)cn1)c1ccc(C(F)(F)F)cc1 the results were MgrA-DNA mod -1.2.
For CCc1cc(S(=O)(=O)n2ccnc2)ccc1OC the results were MgrA-DNA mod -6.8.
O=C1c2cccc3cc([N+](=O)[O-])cc(c23)C(=O)N1Cc1ccncc1 was read as MgrA-DNA mod -1.2.
For C=C(C)CNC(=S)Nc1scc(-c2ccsc2)c1C(=O)OCC the results were MgrA-DNA mod 0.6.
Screening Cn1c(S(=O)(=O)Cc2ccc(Br)cc2)nc2ccccc21 returned MgrA-DNA mod 1.8.
Screening Cc1ccc(/C=C2\SC(=O)NC2=S)o1 returned MgrA-DNA mod 81.0*.
Screening CCN(c1ccccc1)S(=O)(=O)c1ccc(CC(C)C)cc1 returned MgrA-DNA mod 0.4.
Screening NC(=O)CSc1nnnn1C1CCCCC1 returned MgrA-DNA mod -1.2.
For O=C(/C=C/c1ccco1)/C=C/c1ccco1 the results were MgrA-DNA mod 97.6*.
O=C(Nc1ccc(Br)cc1)c1ccc(-n2cccn2)cc1 was read as MgrA-DNA mod 4.0.
Cc1ccc(C)n1C(CC(=O)O)c1ccc2c(c1)OCO2 (stereo not drawn) was read as MgrA-DNA mod 52.6*.
N#Cc1c(-c2ccco2)cc(-c2cccs2)[nH]c1=O was read as MgrA-DNA mod 55.2*.
Screening Cc1ccc(C)n1C(Cc1c[nH]c2ccccc12)C(=O)O (stereo not drawn) returned MgrA-DNA mod 65.7*.
COc1cccc(/C=C2\C(=O)NC(=O)N(c3cccc(OC)c3)C2=O)c1 was read as MgrA-DNA mod -6.0.
For NC(Cc1c[nH]c2ccccc12)C(=O)O (stereo not drawn) the results were MgrA-DNA mod 0.4.
For Cc1ccc(/C=C2\CC/C(=C\c3ccc(C)o3)C2=O)o1 the results were MgrA-DNA mod 22.9.
For N#CCc1[nH]nc(N)c1C#N the results were MgrA-DNA mod 1.6.
Screening O=C(O)c1ccc(-c2ccccc2)cc1 returned MgrA-DNA mod 5.2.
Screening CC[n+]1ccc(C)c2ccccc21 returned MgrA-DNA mod -0.5.
`CN(C1=NC(=O)/C(=C2/C(=O)N(C)c3ccccc32)S1)c1ccc(Cl)cc1` gave MgrA-DNA mod 45.5.
Screening N#Cc1c(=O)n(O)c2ccccc2[n+]1[O-] returned MgrA-DNA mod 48.6*.
`O=C(CCc1ccccc1)Nc1nnc(CCN2CCCCC2)s1` gave MgrA-DNA mod 0.3.
Screening COc1ccc2oc(=O)cc(CN(Cc3cccs3)C(C)C)c2c1 returned MgrA-DNA mod 4.4.
For COC(=O)c1ccsc1N the results were MgrA-DNA mod 70.7*.
Screening Cc1ccc(C)n1C(CC(=O)O)c1ccc(F)cc1 (stereo not drawn) returned MgrA-DNA mod 31.4.
`CN1c2ccccc2C(=O)/C(=C/N=S(C)(=O)c2ccccc2)S1(=O)=O` (stereo not drawn) gave MgrA-DNA mod -0.7.
`CCn1cc(CCCC(=O)NCCC2=CCCCC2)c2ccccc21` gave MgrA-DNA mod 0.6.
COc1cc(/C=C2\CCc3ccccc3C2=O)cc(OC)c1OC was read as MgrA-DNA mod -2.0.
`CS(=O)(=O)NN=C1CCCCC1` gave MgrA-DNA mod 0.9.
`O=[N+]([O-])c1ccc(OCC(O)CN2CCCN(c3nc4ccc(Cl)cc4s3)CC2)cc1` (stereo not drawn) gave MgrA-DNA mod 0.9.
Cc1cc(C)n(-c2ccc(C(=O)O)cc2)n1 was read as MgrA-DNA mod -0.5.
Screening O=C(NC1(C(=O)O)CC1)OCC1c2ccccc2-c2ccccc21 returned MgrA-DNA mod -2.0.
`Nc1ccc(N2CCCCC2)cc1` gave MgrA-DNA mod -0.9.
`O=C(COc1ccccc1)ON1C(=O)CCC1=O` gave MgrA-DNA mod -3.2.
For CC(C)c1ccc([C@@H]2Nc3ccc(C(=O)O)cc3[C@@H]3C=CC[C@@H]32)cc1 the results were MgrA-DNA mod 46.7*.
For CC(=O)N(C)c1ccc(N=C2C(=O)Nc3ccc(C)c(Br)c32)cc1 the results were MgrA-DNA mod -1.4.
